From PubChem
Pf Dd2 growth: blocks in vitro growth of P. falciparum Dd2. 120,000 compounds, 4.3% hits. Potency, µM (highest dose often 28.9 µM), usual class: inhibitors. P. falciparum Dd2 growth, SYBR Green, 72 h. AID 1347417; active means well fitted inhibition curve with a large enough effect; further: nearly all actives have a fitted effect of over 65% in size
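Infected erythrocytes (Dd2, 0.3% parasitemia, 2.5% hematocrit final) are added to compound in RPMI-1640/Albumax II medium, grown 72 h at 37C in low oxygen, then lysed with saponin/Triton-X containing SYBR Green and read by fluorescence.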
Each line names hits and unclear results; the compound was inactive in the other large screens. This is one part of a sample in which hits are shown more often than they occur.

O=C(N[C@H]1C[C@H]2C(=O)Nc3cc(Cl)ccc3C(=O)N2C1)c1ccccc1	none
CN1CCC(N2CC3(CCC2=O)CCN(C(=O)Cn2ccnc2)CC3)C1 (stereo not drawn)	none
CCCCOc1ccc(C(=O)NCCc2sc(-c3ccc(OC)c(OC)c3)nc2C)cc1	none
COc1ccc(-c2cc(C(=O)Oc3ccccc3)c3cc(C)ccc3n2)cc1	Pf Dd2 growth 4.5µM
CC(C)C(=O)N1Cc2ccccc2CC2(CCCCN2Cc2cccnc2)C1 (stereo not drawn)	Pf Dd2 growth 13µM
COc1ccc(C)cc1Nc1nc(N)c2cc(OC)c(OC)cc2n1	Pf Dd2 growth 2.8µM
Cc1cc(C)n(CCCNC(=O)c2cc(COc3ccc4sc(C)nc4c3)on2)n1	none
CCOC(=O)C1=CN(CC(=O)NC(C)c2ccccc2)S(=O)(=O)N=C1C (stereo not drawn)	none
Cc1ccc(CNC(=O)N2CC(n3cc(C(=O)NCC4CC4)nn3)C2)cc1	none
Cc1ccccc1Nc1nnc(-c2ccc(C)c(S(=O)(=O)N3CCN(C)CC3)c2)c2ccccc12	none
O=C(Nc1cccc(-c2nnc3n2CCCC3)c1)c1nccc2ccccc12	Pf Dd2 growth 4.5µM
O=c1cc(-c2ccccn2)oc2c(NCc3ccccc3)nccc12	none
COc1cncc(NC(=O)C2=NO[C@@H]3CN(Cc4ccc(O)c(Cl)c4)C[C@H]23)c1	none
Cn1nccc1C(=O)N1CCC(N2C(=O)C(OCC3CC3)C23CCOCC3)CC1 (stereo not drawn)	none
C#C[C@H]1CN2CC[C@H]1C[C@@H]2CNS(=O)(=O)c1cccc(F)c1	Pf Dd2 growth 8.9µM
O=C([C@@H]1C[C@H](F)CN1C(=O)NCc1ccc(OC(F)(F)F)cc1)N1CCCCC1	none
Cc1ccc([S+](=O)([O-])N2CCCC(c3nn(-c4ccccc4)c(=O)[nH]3)C2)cc1 (stereo not drawn)	none
CC(C)(C)OC(=O)N1CCC(c2c(C(=O)Nc3ccc4c(c3)OCCO4)cnn2-c2ccccc2)CC1	Pf Dd2 growth 7.9µM
CN(Cc1ccccc1)Cc1cn([C@H]2CO[C@H]3[C@@H]2OC[C@@H]3NCc2ccc(N(C)C)cc2)nn1	none
CC(C)(C)OC(=O)N1CCC(c2c(C(=O)N3CCN(c4ncccn4)CC3)cnn2-c2ccccc2)CC1	none
COc1ccc(OCC2c3cc(OC)c(OC)cc3CCN2C(=O)COc2ccc(Cl)cc2Cl)cc1 (stereo not drawn)	Pf Dd2 growth 10µM
Cc1ccc(OC2(C(=O)NCC3COc4ccccc4O3)CCNCC2)cc1 (stereo not drawn)	none
COc1ccccc1CCNC(=O)Cn1nc2c(cc1=O)CCCC2	none
O=C(OCc1ccccc1)N1CCCC2(C1)C(=NC1CCCC1)NC(=O)N2c1cc(F)cc(F)c1 (stereo not drawn)	none
CCn1ccc2sc(C)c(C(=O)N3CCOCC3)c2c1=O	none
Cc1ccc(OCc2ccc(C(=O)N3C[C@H](C4CC4)[C@@H](N)C3)cc2)cc1	Pf Dd2 growth 10µM
c1ccc(-n2cnnc2CC2CCNCC2)cc1	none
CCOc1ccc(Cl)cc1CN(C)Cc1cc2n(n1)CCCNC2	Pf Dd2 growth 5.6µM
Cc1ccc2cc3cc(C(=O)N(C)c4ccccc4C)oc3nc2c1	Pf Dd2 growth 11µM
CC(=O)Nc1cccc(-c2cc3c(cn2)CN(Cc2ccccc2)CCN3)c1	none
COc1cc(C2c3c(-c4ccccc4O)n[nH]c3C(=O)N2Cc2ccncc2)cc(OC)c1OC (stereo not drawn)	none
CCOC(=O)c1ccc(NC(=O)CC2C(=O)N(c3ccc(C)cc3)C(=O)N2C2CCCCC2)cc1 (stereo not drawn)	none
O=S(=O)(N[C@H]1[C@H](O)[C@H](O)C[C@@H]1c1ccccc1)c1ccc(C(F)(F)F)cc1	none
CC(C)(C)OC(=O)N1CCC(c2c(C(=O)N3CCC(c4ccccc4)C3)cnn2-c2cccc(Cl)c2)CC1 (stereo not drawn)	Pf Dd2 growth 3.5µM
CCNC(=O)[C@@H]1C[C@H](NC(=O)Cc2ccccc2C)CN1C1CCCC1	none
CNC(=O)N1CCC(C2CCN(C(=O)C3CCCC3)C2)CC1 (stereo not drawn)	none
CCC(C)NC(=O)c1cnn(-c2ccc(Cl)cc2)c1C1CCN(C(=O)OC(C)(C)C)CC1 (stereo not drawn)	Pf Dd2 growth 11µM
COc1ccccc1-n1cc(C(=O)N[C@H](c2cnn(C)c2)C2CC(O)C2)cn1 (stereo partly drawn)	none
CCOc1ccc(NC(=O)N(Cc2c[nH]c3ccccc23)C2CCCCC2)cc1	none
NC[C@H]1O[C@H](Cc2cc(-c3ccc(F)cc3)on2)CC[C@@H]1O	none
O=C(O)C1CCc2nnc(C3CCCN([S+](=O)([O-])c4ccccc4)C3)n21 (stereo not drawn)	none
COc1ccc(C(=O)N2CCC3(CC2)NC(=O)N(Cc2ccccc2)C3=O)cc1OC	none
COc1cncc(Nc2cnc3ccc(-c4ccccc4OC)nn23)c1	Pf Dd2 growth 2.5µM
Cn1cccc1-c1cc(C(=O)N2CCOCC2CC(=O)Nc2ccccc2)[nH]n1 (stereo not drawn)	none
O=c1c2nc(-c3ccc(O)c(F)c3)ccc2ncn1-c1ccc(F)cc1F	none
Cc1nc2scc(CC(=O)NCc3ccco3)n2c(=O)c1-c1cc(C)n(-c2ccccc2F)n1	none
COc1ccc2cc1Nc1ccc(cc1)C[C@H](NCC1CC1)C(=O)N(C)[C@@H](C(=O)NCc1ccccc1)C2	none
CN1CCNc2cc(NCc3ccccc3)ncc2C1	none
COc1cccc(C(=O)N2CCC(N3C(=O)CCC3C(=O)NCc3ccccc3)CC2)c1C (stereo not drawn)	none
COc1ccc(CN2CCC(n3cc[nH]c3=O)CC2)cc1	none
Cc1ccc(C)c(NC(=O)C(C)N(c2ccccc2)S(C)(=O)=O)c1 (stereo not drawn)	none
CCc1cc(=O)n(CC(=O)Nc2ccc(OC)c(OC)c2)c(-c2cccc(F)c2)n1	none
CC(=O)Nc1cccc(C(=O)Nc2cccc(-c3nnc4n3CCCC4)c2)c1	none
Cc1ccc(C(=O)N2CCCCCCN(C)C(=O)[C@@H]3CCC[C@@H]32)cn1	none
COc1cccc(C(=O)N2CCC(C(=O)N3CC[C@@](C)(O)[C@@H](O)C3)CC2)c1	none
O=C(NCc1ccc(F)cc1F)C1CCN(C(=O)c2ncn3c2COC(c2ccccc2)C3)CC1 (stereo not drawn)	none
CC(C)(C)OC(=O)N1CCC(c2c(C(=O)Nc3ccc4c(c3)OCO4)cnn2-c2ccc(F)cc2F)CC1	Pf Dd2 growth 13µM
COCC1CN(C(=O)Cc2c[nH]c3ccccc23)CC12CCOCC2 (stereo not drawn)	none
COc1ccc(-c2noc(CCC(=O)Nc3ccc(C(F)(F)F)cc3)n2)cc1	none
CC(C)NS(=O)(=O)c1cc(C(=O)O)cc(-c2ccc3c(c2)OCO3)c1	none
CC(C)(C)OC(=O)N1CCC(c2c(C(=O)Nc3ccc4c(c3)OCCO4)cnn2-c2ccc(Cl)cc2)CC1	Pf Dd2 growth 7.1µM
O=C(NC1C[C@H]2CC[C@@H](C1)N2C(=O)Cc1ccccc1Cl)c1ccncc1 (stereo partly drawn)	none
CCOc1ccc(C(=O)N[C@H](c2ccc(OC)c(F)c2)C2CC(O)C2)o1 (stereo partly drawn)	none
CCOC(=O)c1ccc(NC(=O)Cn2c(C)cc3nc4n(c(=O)c32)CCCCC4)cc1	none
O=C(CCc1nc2ccccc2[nH]1)NC1CCN(C(=O)N2CC3CC(C2)[C@H]2CCCC(=O)N2C3)CC1 (stereo partly drawn)	none
C#C[C@H]1CN2CC[C@H]1C[C@@H]2CNCc1ccc(C(C)C)cc1	none
O=C(CCC1CCN(C(=O)c2ccccc2Cl)CC1)N1CCc2ccccc2C1	none
CCCS(=O)(=O)N1CCC(F)(c2nc(-c3ccccc3)no2)CC1	none
O=C(O)c1ccccc1C(=O)N1CC[C@H]2COC(=O)N2c2cc(F)ccc2C1	none
COc1cccc(-c2cn3c(n2)N(C(=O)C2CCCC2)CCC3)c1	Pf Dd2 growth 8.9µM
CC(C)NC(=O)N1CCC(O)(c2csc(CN3CCN(C)CC3)n2)CC1	none
CCOC(=O)C1=C(C)N=C2SC=C(CC(=O)NCc3ccco3)N2C1c1ccccc1Cl (stereo not drawn)	none
